Hits are enriched below; roughly 18% of the tested compounds scored in any of these assays.
TDP1 block – blocks human tyrosyl-DNA phosphodiesterase 1 | Q9NUW8 | recombinant TDP1, AlphaScreen DNA substrate cleavage | Potency, µM (doses to about 130 µM), without a hit: at the highest dose activity change, negative = inhibition, actives largely listed as inhibitors | actives 0.28% (n = 350,000); also: nearly all actives have a fitted effect of over 40% in size
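Steps: enzyme plus compound, 15 min RT; add biotin/phosphotyrosine-FITC oligonucleotide (15 nM final), react 5 min; add donor/acceptor beads (10 ug/ml final), 10 min; read AlphaScreen. Tdp1 at 1 nM final.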
TDP1 cell CPT – DT40-hTDP1 cell growth loss with CPT; actives 12% (n = 420,000); Potency, µM (titrated, usually from 46.2 µM), for inactives: top-dose activity change, negative = growth inhibition, hits mostly inhibitors; chicken DT40 Tdp1-/-;hTDP1 cells + 20 nM CPT, ATP luminescence, 48 h; also: nearly all actives have a fitted effect of over 55% in size
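Chicken DT40 Tdp1-/- cells complemented with human TDP1, 400 cells/well, exposed to compounds plus 20 nM camptothecin for at least 48 h at 37 C; viability read as ATP content by CellTiter-Glo luminescence.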
VDR inhibitor – inhibitors of human vitamin D receptor; VDR-SRC2-3 peptide fluorescence polarization, 2 h; Potency, µM, for inactives: max response, negative = inhibition, usual class: inhibitors; actives 0.93% (n = 400,000)
Target sequence (P11473 whole entry, looked up): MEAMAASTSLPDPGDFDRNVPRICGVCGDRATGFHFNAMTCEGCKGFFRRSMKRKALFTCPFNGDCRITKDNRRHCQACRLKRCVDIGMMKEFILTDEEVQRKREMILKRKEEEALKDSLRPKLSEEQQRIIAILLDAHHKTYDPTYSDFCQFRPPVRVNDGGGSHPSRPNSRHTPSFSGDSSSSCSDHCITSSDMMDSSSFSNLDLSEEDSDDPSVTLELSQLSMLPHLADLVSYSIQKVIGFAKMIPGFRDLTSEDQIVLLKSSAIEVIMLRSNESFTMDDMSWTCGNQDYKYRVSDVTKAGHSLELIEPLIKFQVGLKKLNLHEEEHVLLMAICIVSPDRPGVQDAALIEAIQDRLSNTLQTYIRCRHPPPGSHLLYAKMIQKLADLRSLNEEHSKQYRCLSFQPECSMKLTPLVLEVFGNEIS
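Fluorescence polarization assay measuring small-molecule disruption of VDR binding to the coregulator peptide SRC2-3. Compounds were pin-transferred (23 nl) into the reagent mix and incubated 2 h at room temperature before reading.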
PLK1 PBD inh – inhibitors of human PLK1 polo-box domain binding; P53350; Plk1 PBD binding of FITC phosphopeptide, fluorescence polarization; Potency, µM, inactives show max response, negative = inhibition, usual class: inhibitors; actives 2.8% (n = 360,000); AID 720504; also: series mostly up to about 57 µM; nearly all actives have a fitted effect of over 65% in size
DT40 TDP1 no CPT – qHTS for Inhibitors of human tyrosyl-DNA phosphodiesterase 1 (TDP1): qHTS in cells in absence of CPT | DT40 Tdp1-/- hTDP1 cells, no CPT, ATP luminescence, 48 h | Potency, µM (series often up to 46.2 µM), for the others: at the highest dose activity change, negative = growth inhibition, actives largely listed as inhibitors | actives 15% (n = 420,000) | AID 686978, 2013; also: nearly all actives have a fitted effect of over 55% in size
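Chicken DT40 Tdp1-/- cells complemented with human TDP1, screened without camptothecin (DMSO vehicle only), 400 cells/well. Compounds pin-transferred, cells incubated at 37 °C for at least 48 hr. Growth read as ATP-dependent luminescence (CellTiter-Glo, 30 min at RT).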
KAT2A inh – blocks human GCN5L2 histone acetyltransferase | Potency, µM (top dose mostly 58.9 µM), inactives show at the top dose activity change, negative = inhibition, most hits filed as inhibitors | Q92830 | AID 504327 | actives 0.21% (n = 390,000) | GCN5L2 HAT assay, ThioGlo1 CoA-SH fluorescence
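ThioGlo1-coupled HAT assay: 20nM GCN5L2, 70uM acetyl-CoA, 75uM H3(1-25) peptide, pH 7.5. Fluorescence read at 340/540nm at start and after 20 min at room temperature.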
Active calls of the source: *; [ ] = remark or other dose. Calls follow the shape of the dose curve; as a rule, active = well fitted curve in the direction sought with a large enough effect; inconclusive = small, poorly fitted or top-dose-only effect, or another doubt; inactive = no such curve, though single readings can be large; an effect the other way counts as inactive or inconclusive. % is scaled to controls: 0 for no effect and ±100 for the full control effect; potency is read from the fitted curve at half-maximal effect.

How did O=C(COC(=O)c1cccc(S(=O)(=O)Nc2ccc(F)cc2)c1)NCCN1C(=O)CSC1=O do in these assays?
TDP1 block: 0%; TDP1 cell CPT: 5%; VDR inhibitor: -4%; PLK1 PBD inh: -2%; DT40 TDP1 no CPT: -10%; KAT2A inh: -5%

What do the screens show for `CCN(Cc1ccccc1)CC(O)COC(c1ccc(OC)cc1)c1ccc(OC)cc1` (centres undefined)?
TDP1 cell CPT: 21µM*; VDR inhibitor: 7%; PLK1 PBD inh: -3%; DT40 TDP1 no CPT: 21µM*; KAT2A inh: -7%

Results for Cc1ccc2c(c1)c(=O)c(C(=O)c1ccncc1)cn2CC(=O)Nc1ccccc1Cl ?
TDP1 block: 1%; TDP1 cell CPT: -26%; VDR inhibitor: 8%; DT40 TDP1 no CPT: -1%; KAT2A inh: -5%

Results for O=C(c1cnn(-c2nccc(-c3ccccc3F)n2)c1C1CC1)N1CCN(CCO)CC1 ?
TDP1 cell CPT: 19%[9.04 µM]; DT40 TDP1 no CPT: -10%

Results for COc1ccc(C)cc1-n1c(SCC(=O)NC2CC2)nc2ccccc2c1=O ?
TDP1 block: 2%; TDP1 cell CPT: 18µM*; VDR inhibitor: 2%; PLK1 PBD inh: 4%; DT40 TDP1 no CPT: inconclusive; KAT2A inh: 0%

Results for CCOc1ccc(NC(=S)NC(=O)c2ccco2)cc1 ?
TDP1 cell CPT: -26%; VDR inhibitor: -7%; PLK1 PBD inh: -8%; DT40 TDP1 no CPT: 29µM*; KAT2A inh: -10%

How did CCCCN(C)C(=O)c1ccc(Nc2nc(C(N)Cc3ccc(C(F)(F)F)cc3)cs2)nc1 (centres undefined) do in these assays?
TDP1 cell CPT: 8.2µM*; PLK1 PBD inh: -7%; DT40 TDP1 no CPT: 12µM*

Results for COC(=O)c1ccccc1NC(=O)CNCCc1ccc(OC)c(OC)c1 ?
TDP1 cell CPT: -21%; VDR inhibitor: 3%; PLK1 PBD inh: -12%; DT40 TDP1 no CPT: -23%; KAT2A inh: -1%

How did Cc1ccc2nc(/C(C#N)=C/c3cccc(Br)c3)[nH]c2c1 do in these assays?
TDP1 cell CPT: 15µM*; VDR inhibitor: -7%; DT40 TDP1 no CPT: 16µM*; KAT2A inh: inconclusive

How did COc1ccc(-c2csc(C(NC(C)=O)c3cccc(F)c3)n2)cc1 (centres undefined) do in these assays?
TDP1 cell CPT: inconclusive; PLK1 PBD inh: -10%; DT40 TDP1 no CPT: 16µM*

Results for CC(CNC(=O)Cn1ccc2cc(S(=O)(=O)N3CCCCCC3)ccc21)c1ccccc1 (centres undefined) ?
TDP1 block: 3%; TDP1 cell CPT: 16µM*; VDR inhibitor: 2%; DT40 TDP1 no CPT: inconclusive; KAT2A inh: -14%

What do the screens show for `O=C(CCCl)Nc1nnc(SCC(=O)NC2CCCC2)s1`?
TDP1 block: 10%; TDP1 cell CPT: 3.3µM*; VDR inhibitor: 4%; PLK1 PBD inh: 1%; DT40 TDP1 no CPT: 3.3µM*; KAT2A inh: -6%

What do the screens show for `COc1ccc(N2C(=O)N(Cc3cccc(F)c3)c3ccccc3S2(=O)=O)cc1`?
TDP1 block: 6%; KAT2A inh: -2%
